Laboratory results from PubChem BioAssay (Tox21).
Unmarked numbers belong to inactive results. Activity calls are given as the source filed them. Calls come from the whole dose curve.

What follows are molecules tested against Acetylcholinesterase (Homo sapiens) (UniProt P22303) (assay: Acetylcholinesterase (AChE) small molecule antagonists: enzyme-based qHTS assay with human liver microsomes (AID 1347399; note: nearly all actives have a fitted effect of over 60% in size)). Conditions: Potency: qHTS inhibition; outcome: qHTS inhibition; series mostly up to 115 µM; activity change, negative = inhibition: at the top concentration.
Method in brief: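 Recombinant human AChE (50 mU/mL in the enzyme mix) and human liver microsomes (0.25 mg/mL final) were preincubated with compound and NADPH (0.25 mg/mL final) for 30 min at 37 C. Acetylthiocholine/DTNB was then added; thiocholine was read colorimetrically after 10 min at room temperature.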
% is set by controls: 0 for no effect and ±100 for the full control effect.

Acetylcholinesterase (Homo sapiens), sequence (P22303 whole entry, looked up): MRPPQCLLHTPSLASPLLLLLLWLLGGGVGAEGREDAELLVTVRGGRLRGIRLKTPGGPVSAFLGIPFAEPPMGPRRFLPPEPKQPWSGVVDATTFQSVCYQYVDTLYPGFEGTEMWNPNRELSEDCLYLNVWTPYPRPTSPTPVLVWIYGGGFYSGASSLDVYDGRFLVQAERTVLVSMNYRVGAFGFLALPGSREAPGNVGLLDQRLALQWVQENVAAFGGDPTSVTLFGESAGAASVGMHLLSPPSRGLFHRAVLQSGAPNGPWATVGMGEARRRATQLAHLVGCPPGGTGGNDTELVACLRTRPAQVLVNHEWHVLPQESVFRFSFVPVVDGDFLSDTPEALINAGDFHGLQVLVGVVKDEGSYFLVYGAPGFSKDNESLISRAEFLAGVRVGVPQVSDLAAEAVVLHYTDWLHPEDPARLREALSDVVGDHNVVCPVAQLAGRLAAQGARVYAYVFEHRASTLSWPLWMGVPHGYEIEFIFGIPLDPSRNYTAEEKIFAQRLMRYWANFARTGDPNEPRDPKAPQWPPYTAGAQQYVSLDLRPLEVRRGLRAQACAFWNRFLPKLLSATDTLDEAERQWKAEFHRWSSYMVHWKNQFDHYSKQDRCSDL

| SMILES | activity change, negative = inhibition | Potency |
| --- | --- | --- |
| CC(C)(c1ccccc1)c1ccccc1 | 0.748% |  |
| C=CC(=O)OCCOC(=O)C=C | -1.35% |  |
| O=C(CCCl)NCc1ccccc1 | 2.06% [at 53 µM] |  |
| O=C1c2c(O)ccc(Nc3ccc(CCO)cc3)c2C(=O)c2c([N+](=O)[O-])ccc(O)c21 | 5.58% |  |
| CC(C)=CCC/C(C)=C/C=O |  | inactive |
| C1CCCCC1 | -0.857% |  |
| C/C=C/c1ccc(OCC)c(O)c1 |  | inactive |
| O=C(O)CCCCCCCCCCC(=O)O |  | inactive |
| CC(C#N)(CCC(=O)O)N=NC(C)(C#N)CCC(=O)O (stereo not given) | -4% |  |
| CCCCCCCC1CCCC1=O (stereo not given) | -0.786% |  |
| CC(C)(C)C(=O)C1C(=O)c2ccccc2C1=O |  | inactive |
| Cc1ccc(C(C)C)cc2c(C)ccc1-2 | 1.53% [at 53 µM] |  |
| CCCCOC(=O)CC(CC(=O)OCCCC)(OC(C)=O)C(=O)OCCCC |  | inactive |
| CCCCCCOC(=O)CCCCCCCC(=O)OCCCCCC | -0.312% |  |
| O=[N+]([O-])c1cc(C2CCCCC2)c(O)c([N+](=O)[O-])c1 | 46.8% |  |
| CCCCN(CCCC)CCCCCCN(CCCC)CCCC | -0.147% |  |
| CC1=NN(c2ccc(S(=O)(=O)O)cc2)C(=O)C1 | 1.54% |  |
| O=Cc1ccccc1C=O |  | inactive |
| c1ccc(Nc2cccc3ccccc23)cc1 |  | inactive |
| C=COC(=O)C(C)(CC)CCC(C)C (stereo not given) | -0.458% |  |

| SMILES | activity change, negative = inhibition | Potency |
| --- | --- | --- |
| CCCCCCCCC=O | -0.149% |  |
| Oc1ccccc1F | -0.317% |  |
| O=C(O)c1ccccc1Cl | -2.91% |  |
| CC(=O)NS(=O)(=O)c1ccc(N)cc1 |  | inactive |
| Nc1cccc(N)n1 |  | inactive |
| CCCCCCCCCCCCCC(=O)O |  | inactive |
| Cc1cc(C)c(C)cc1C |  | inactive |
| CSc1ccc(Cl)cc1 |  | inactive |
| CCCN(CCC)C(=O)SCC |  | inactive |
| CCCCCCCCCCCCCCO |  | inactive |
| O=Cc1cccc([N+](=O)[O-])c1 | 0.262% |  |
| O=C(NCN1CCOCC1)c1cnccn1 | -0.496% [at 53 µM] |  |
| CCOCCOCCO |  | inactive |
| CC(=O)Oc1cccc(O)c1 | 0.157% [at 53 µM] |  |
| CCN(CC)CC1CCCCN1CC(=O)N1c2ccccc2C(=O)Nc2cccnc21 (stereo not given) | -3.83% [at 53 µM] |  |
| CCCCCCCCCCCCCCCCCC(=O)OCC(O)CO (stereo not given) |  | inactive |
| CCOc1c(N2CCOCC2)cnn(C)c1=O | -0.167% [at 53 µM] |  |
| COc1ccc2[nH]cc(CCNC(C)=O)c2c1 |  | inactive |
| Clc1ccccn1 |  | inactive |
| CC(C)(C)c1nnc(NS(=O)(=O)c2ccccc2)s1 | -1.18% [at 53 µM] |  |
